“And” between values parts separate entries of the source, which are not always exact repeats. Equal values may be shown once. About 2,000 (36%) of roughly 5,500 compounds were called active. Not shown: some 18% with an inconclusive outcome. Cut-off read from the data, not from the text of the source: active = normalized growth mostly below about 0.91 (no sharp cut-off); inconclusive = no clear call, values can overlap the other calls; inactive = mostly above about 0.92. This is one part of the list.
Experiment: chemical genetic growth profiling, strain panel (AID 1159580);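 note: tested at 20 µM; growth read once vehicle control cultures reached saturation at 30 °C; 1 = growth at the plate median or of vehicle wells; lower values mean less growth of the strain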
Conditions: growth OD
[1] = S. cerevisiae deletion strains, locus YAL013W, strain DEP1, hits give low values
[2] = S. cerevisiae deletion strains, locus YBR229C, strain ROT2, hits give low values
[3] = S. cerevisiae deletion strains, locus YDL101C, strain DUN1, hits give low values
[4] = S. cerevisiae deletion strains, locus YDR150W, strain NUM1, hits give low values
[5] = S. cerevisiae deletion strains, locus YEL061C, strain CIN8, hits give low values
[6] = S. cerevisiae deletion strains, locus YGR078C, strain PAC10, hits give low values
[7] = S. cerevisiae deletion strains, locus YHR030C, strain SLT2, hits give low values
[8] = S. cerevisiae deletion strains, locus YJR043C, strain POL32, hits give low values
[9] = S. cerevisiae deletion strains, locus YJR075W, strain HOC1, hits give low values
[10] = S. cerevisiae deletion strains, locus YKL190W, strain CNB1, hits give low values
[11] = S. cerevisiae deletion strains, locus YLR039C, strain RIC1, hits give low values
[12] = S. cerevisiae deletion strains, locus YLR262C, strain YPT6, hits give low values
[13] = S. cerevisiae deletion strains, locus YMR263W, strain SAP30, hits give low values
[14] = S. cerevisiae deletion strains, locus YMR307W, strain GAS1, hits give low values
[15] = S. cerevisiae deletion strains, locus YNL128W, strain TEP1, hits give low values
[16] = S. cerevisiae deletion strains, locus YNL153C, strain GIM3, hits give low values
[17] = S. cerevisiae deletion strains, locus YNL322C, strain KRE1, hits give low values
[18] = S. cerevisiae deletion strains, locus YPL055C, strain LGE1, hits give low values
[19] = S. cerevisiae deletion strains, locus YPL241C, strain CIN2, hits give low values
[20] = S. cerevisiae deletion strains, locus YAL040C, strain CLN3, hits give low values
[21] = S. cerevisiae deletion strains, locus YNL175C, strain NOP13, hits give low values
[22] = S. cerevisiae deletion strains, locus YNL197C, strain WHI3, hits give low values
[23] = S. cerevisiae deletion strains, locus YNL224C, strain SQS1, hits give low values
[24] = S. cerevisiae deletion strains, locus YOR083W, strain WHI5 (second series), hits give low values
[25] = S. cerevisiae deletion strains, locus YHR087W, strain rtc3, hits give low values
[26] = S. cerevisiae deletion strains, locus YLR058C, strain SHM2 (second series), hits give low values
[27] = S. cerevisiae deletion strains, locus YLR085C, strain ARP6, hits give low values
[28] = S. cerevisiae deletion strains, locus YML094W, strain GIM5, hits give low values
[29] = S. cerevisiae deletion strains, locus YMR219W, strain ESC1, hits give low values
[30] = S. cerevisiae deletion strains, locus YNL298W, strain CLA4 (second series), hits give low values
[31] = S. cerevisiae deletion strains, locus YNR030W, strain Alg12, hits give low values
[32] = S. cerevisiae deletion strains, locus YPR135W, strain CTF4, hits give low values

Measured: normalized growth

C=C(C)[C@@H]1[C@H]2OC(=O)[C@@H]1[C@]1(O)C[C@H]3O[C@]34C(=O)O[C@H]2[C@]14C
inactive: [1] 0.985 | S. cerevisiae deletion strains, locus YBR021W, strain FUR4, hits give low values 1.01 | [2] 0.947 | S. cerevisiae deletion strains, locus YCL029C, strain bik1, hits give low values 0.997 | S. cerevisiae deletion strains, locus YDL035C, strain GPR1, hits give low values 0.987 | S. cerevisiae deletion strains, locus YDL074C, strain BRE1, hits give low values 1.02 | [3] 0.98 | S. cerevisiae deletion strains, locus YDL134C, strain PPH21, hits give low values 0.988 | S. cerevisiae deletion strains, locus YDL185W, strain tfp1, hits give low values 1 | S. cerevisiae deletion strains, locus YDL192W, strain arf1, hits give low values 0.99 | S. cerevisiae deletion strains, locus YDR101C, strain arx1, hits give low values 1 | [4] 0.971 | S. cerevisiae deletion strains, locus YDR162C, strain NBP2, hits give low values 0.987 | S. cerevisiae deletion strains, locus YDR318W, strain mcm21, hits give low values 1.01 | S. cerevisiae deletion strains, locus YDR388W, hits give low values 1.01 | S. cerevisiae deletion strains, locus YDR502C, strain sam2, hits give low values 0.994 | [5] 0.987 | S. cerevisiae deletion strains, locus YER110C, hits give low values 0.973 | S. cerevisiae deletion strains, locus YER155C, strain BEM2, hits give low values 0.999 | S. cerevisiae deletion strains, locus YER167W, strain BCK2, hits give low values 1 | S. cerevisiae deletion strains, locus YGL078C, strain dbp3, hits give low values 0.994 | S. cerevisiae deletion strains, locus YGL086W, strain mad1, hits give low values 0.99 | S. cerevisiae deletion strains, locus YGL248W, strain PDE1, hits give low values 0.98 | [6] 1.01 | S. cerevisiae deletion strains, locus YGR135W, strain pre9, hits give low values 1 | S. cerevisiae deletion strains, locus YGR229C, strain SMI1, hits give low values 1.01 | S. cerevisiae deletion strains, locus YGR252W, strain gcn5, hits give low values 0.95 | [7] 0.996 and 1.03 | S. cerevisiae deletion strains, locus YHR079C, strain IRE1 (second series), hits give low values 1 | S. cerevisiae deletion strains, locus YHR079C, strain IRE1, hits give low values 0.993 | S. cerevisiae deletion strains, locus YHR094C, strain hxt1, hits give low values 0.996 | S. cerevisiae deletion strains, locus YHR129C, strain ARP1, hits give low values 1 | S. cerevisiae deletion strains, locus YHR200W, strain rpn10, hits give low values 1 | S. cerevisiae deletion strains, locus YIL066C, strain RNR3, hits give low values 0.97 | S. cerevisiae deletion strains, locus YIL073C, strain SPO22, hits give low values 0.982 | S. cerevisiae deletion strains, locus YIL125W, strain kgd1, hits give low values 0.99 | S. cerevisiae deletion strains, locus YIR030C, strain dcg1, hits give low values 0.99 | S. cerevisiae deletion strains, locus YJL095W, strain BCK1, hits give low values 1.02 and 0.989 | S. cerevisiae deletion strains, locus YJL134W, strain LCB3, hits give low values 0.984 | S. cerevisiae deletion strains, locus YJL168C, strain set2, hits give low values 1 | S. cerevisiae deletion strains, locus YJL187C, strain SWE1 (second series), hits give low values 0.986 | [8] 1.02 | S. cerevisiae deletion strains, locus YJR066W, strain TOR1, hits give low values 0.962 | [9] 1 | S. cerevisiae deletion strains, locus YKL009W, strain mrt4, hits give low values 0.96 | S. cerevisiae deletion strains, locus YKL068W, hits give low values 0.997 | S. cerevisiae deletion strains, locus YKL085W, strain MDH1 (second series), hits give low values 0.996 | S. cerevisiae deletion strains, locus YKL085W, strain MDH1, hits give low values 0.996 | [10] 1 | S. cerevisiae deletion strains, locus YKR001C, strain vps1, hits give low values 1.01 | [11] 0.972 | S. cerevisiae deletion strains, locus YLR058C, strain SHM2, hits give low values 0.964 | S. cerevisiae deletion strains, locus YLR102C, strain apc9, hits give low values 1 | S. cerevisiae deletion strains, locus YLR113W, strain HOG1, hits give low values 0.982 | [12] 0.93 | S. cerevisiae deletion strains, locus YLR268W, strain sec22, hits give low values 1.07 | S. cerevisiae deletion strains, locus YLR330W, strain CHS5, hits give low values 0.983 | S. cerevisiae deletion strains, locus YLR342W, strain FKS1 (second series), hits give low values 1.01 | S. cerevisiae deletion strains, locus YLR371W, strain rom2, hits give low values 0.988 | S. cerevisiae deletion strains, locus YLR418C, strain cdc73, hits give low values 0.998 | S. cerevisiae deletion strains, locus YML016C, strain PPZ1, hits give low values 0.982 | S. cerevisiae deletion strains, locus YML032C, strain rad52, hits give low values 1.02 | S. cerevisiae deletion strains, locus YML124C, strain tub3, hits give low values 0.992 | S. cerevisiae deletion strains, locus YMR078C, strain ctf18, hits give low values 1 | S. cerevisiae deletion strains, locus YMR223W, strain ubp8, hits give low values 0.983 | [13] 1.01 | [14] 0.987 | S. cerevisiae deletion strains, locus YNL067W, strain RPL9B, hits give low values 1.02 | [15] 0.976 | [16] 0.998 | S. cerevisiae deletion strains, locus YNL183C, strain NPR1, hits give low values 0.954 | S. cerevisiae deletion strains, locus YNL233W, strain BNI4, hits give low values 1 | S. cerevisiae deletion strains, locus YNL250W, strain rad50, hits give low values 0.975 | S. cerevisiae deletion strains, locus YNL271C, strain bni1, hits give low values 1.01 | S. cerevisiae deletion strains, locus YNL298W, strain CLA4, hits give low values 0.999 | S. cerevisiae deletion strains, locus YNL307C, strain MCK1, hits give low values 0.987 | [17] 0.994 | S. cerevisiae deletion strains, locus YNR052C, strain pop2, hits give low values 1 | S. cerevisiae deletion strains, locus YOL006C, strain TOP1, hits give low values 1.03 | S. cerevisiae deletion strains, locus YOL012C, strain htz1 0.801 | S. cerevisiae deletion strains, locus YOL147C, strain pex11, hits give low values 0.991 | S. cerevisiae deletion strains, locus YOR061W, strain CKA2, hits give low values 0.976 | S. cerevisiae deletion strains, locus YOR069W, strain VPS5, hits give low values 0.98 | S. cerevisiae deletion strains, locus YOR136W, strain idh2, hits give low values 0.986 | S. cerevisiae deletion strains, locus YOR144C, strain elg1, hits give low values 0.997 | S. cerevisiae deletion strains, locus YOR184W, strain ser1, hits give low values 0.985 | S. cerevisiae deletion strains, locus YOR231W, strain MKK1, hits give low values 1.02 | S. cerevisiae deletion strains, locus YOR316C, strain cot1, hits give low values 0.995 | [18] 0.978 | [19] 0.994 | S. cerevisiae deletion strains, locus YPL256C, strain CLN2, hits give low values 1.05 | S. cerevisiae deletion strains, locus YPR119W, strain clb2, hits give low values 0.991 | S. cerevisiae deletion strains, locus YPR141C, strain kar3, hits give low values 0.981 | S. cerevisiae deletion strains, locus YPR163C, strain tif3, hits give low values 1 | S. cerevisiae deletion strains, locus YPR167C, strain met16, hits give low values 1 | S. cerevisiae deletion strains, strain wtn01, hits give low values 1.02 | S. cerevisiae strains, strain wild type, hits give low values 0.981

CC(C)(O)C1C2OC(=O)C1C1(O)CC3OC34C(=O)OC2C14C (stereo not given) (tested in a mixture with another compound)
active: [20] 0.454 | [21] 0.537 | [24] 0.502
inactive: S. cerevisiae deletion strains, locus YCL061C, strain MRC1 (second series), hits give low values 1.01 | S. cerevisiae deletion strains, locus YDR363W, strain ESC2, hits give low values 0.969 | [14] 0.983 | [22] 1 | [23] 1

Ic1ccc(I)s1
inactive: [1] 1.03 | [2] 1 | S. cerevisiae deletion strains, locus YCL061C, strain MRC1, hits give low values 1.03 | [3] 1.01 | [4] 1.02 | [5] 1.04 | [6] 1.02 | [7] 1.22 | [25] 1 | S. cerevisiae deletion strains, locus YJL187C, strain SWE1, hits give low values 1.01 | [8] 1.04 | [9] 1.02 | [10] 1.01 | [11] 1.18 | [26] 0.999 | [27] 1.01 | [12] 1.16 | [28] 1.02 | [29] 1.01 | [13] 1 | [14] 1.12 | [15] 1 | [16] 1.01 | [30] 1.04 | [17] 1.01 | [31] 1.04 | [18] 1.03 | [19] 1.06 | [32] 1.11

O=C1O/C(=C/Br)CCC1c1cccc2ccccc12 (stereo not given)
active: [16] 0.6 | [21] 0.61 | [23] 0.771 | [24] 0.775
inactive: [1] 0.952 | [20] 1 | S. cerevisiae deletion strains, locus YER002W, strain NOP16, hits give low values 1.01 | [13] 0.989 | [22] 0.947 | [18] 0.922 | [19] 0.998

COc1cccc(OC)c1C(C)(O)C(OC)OC (stereo not given)
inactive: [1] 0.996 | [2] 0.989 | [3] 0.999 | [4] 1.02 | [5] 1.01 | [6] 1 | [7] 1.05 | [25] 1.03 | [8] 1.01 | [9] 1 | [11] 1.02 | [26] 1.02 | [27] 1.03 | [12] 1.01 | [28] 0.997 | [29] 1 | [13] 0.941 | [14] 0.98 | [16] 0.994 | [30] 1.05 | [17] 1.01 | [31] 1.02 | [18] 1.03 | [19] 1.02 | [32] 1.09
